Source: PubChem BioAssay AID1851 (National Center for Advancing Translational Sciences (NCATS), 2009)
Among all 16,000 compounds or so, about 5,800 (36%) were called active. Not shown: some 23% with an inconclusive outcome. Calls follow the shape of the dose curve; as a rule, active = well fitted curve in the direction sought with a large enough effect; inconclusive = small, poorly fitted or top-dose-only effect, or effect the other way; inactive = no such curve, though single readings can be large or run the other way. The list shows a part of the results.

These molecules were tested against Cytochrome P450 2C19 (Homo sapiens) (UniProt P33261) (assay: Cytochrome panel assay with activity outcomes). Conditions: recombinant CYP, pro-luciferin dealkylation, luminescence, p450-cyp2c19; series mostly up to 57.1 µM.
Sequence of Cytochrome P450 2C19 (Homo sapiens) (P33261 whole entry, looked up): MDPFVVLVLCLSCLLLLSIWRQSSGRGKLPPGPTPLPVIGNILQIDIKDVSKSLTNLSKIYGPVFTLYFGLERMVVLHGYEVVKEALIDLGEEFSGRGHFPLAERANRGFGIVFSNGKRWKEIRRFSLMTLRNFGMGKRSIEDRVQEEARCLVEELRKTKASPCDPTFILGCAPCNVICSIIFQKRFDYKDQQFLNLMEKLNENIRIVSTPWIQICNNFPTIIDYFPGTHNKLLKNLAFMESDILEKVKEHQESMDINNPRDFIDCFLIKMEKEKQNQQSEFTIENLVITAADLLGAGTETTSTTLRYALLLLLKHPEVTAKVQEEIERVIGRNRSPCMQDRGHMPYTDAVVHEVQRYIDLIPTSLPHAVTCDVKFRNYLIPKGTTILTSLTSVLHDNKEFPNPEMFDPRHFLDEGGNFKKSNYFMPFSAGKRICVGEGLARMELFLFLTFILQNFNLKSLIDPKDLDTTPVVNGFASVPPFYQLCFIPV
% is scaled to controls: 0 for no effect and ±100 for the full control effect.

Q: With CCc1n[nH]c(=S)n1/N=C/c1ccc2c(c1)OCO2 as the molecule, how does the AC50 read?
A: inactive

Q: Cc1ccc2ncc([N+](=O)[O-])n2c1 was tested. Which AC50 did it give?
A: inactive

Q: How did the AC50 turn out when Cc1cccc(N(NC(=O)C(C)(C)O)C(=O)c2ccccc2)c1 was run?
A: 20 µM (active)

Q: Which AC50 does the source give for O=C(c1ccco1)N1CCC2(CC1)CCN(C(c1ccccc1)c1ccccc1)CC2 here?
A: inactive

Q: For COc1ccccc1NC(=O)C1=C(C)Nc2nc(-c3ccc(N(C)C)cc3)nn2C1c1ccncc1 (configuration not stated), which AC50 is on record?
A: 14.1 µM (active)

Q: How did the AC50 turn out when O=C(CCS(=O)(=O)c1cccs1)N1CCN(c2ccc(F)cc2)CC1 was run?
A: 0.891 µM (active)

Q: How did the AC50 turn out when Cc1sc2ccccc2[n+]1CCC(C)S(=O)(=O)[O-] (configuration not stated) was run?
A: inactive

Q: For CCNc1ncc2nc(-c3ccc(Cl)cc3)c(=O)n(C)c2n1, which AC50 is on record?
A: inactive

Q: How did the activity, negative = inhibition turn out when NC(N)=NC(N)=Nc1ccc(S(=O)(=O)O)cc1 was run?
A: 10.1% [at 11.4 µM] (inactive)

Q: Which AC50 does the source give for CCCC(=O)NC(Nc1ccccc1F)C(Cl)(Cl)Cl (configuration not stated) here?
A: 2.82 µM (active)

Q: Which AC50 does the source give for C=CCNC(=O)/C(=C\C=C\c1ccccc1)NC(=O)c1ccc(OCCCC)cc1 here?
A: 14.1 µM (active)

Q: Which AC50 does the source give for CCCCC(=O)Nc1cc(OCC)c(NC(=O)c2ccccc2[N+](=O)[O-])cc1OCC here?
A: inactive

Q: For COCCNc1nc(-c2ccccc2C(F)(F)F)nc2ccccc12, which AC50 is on record?
A: 20 µM (active)

Q: With Oc1cc(O)c2c(c1)O[C@H](c1ccc(O)c(O)c1)[C@@H](O)[C@@H]2c1c(O)cc(O)c2c1O[C@@H](c1ccc(O)c(O)c1)[C@H](O)C2 as the molecule, how does the activity, negative = inhibition read?
A: -23.6% [at 11.4 µM] (inactive)

Q: How did the activity, negative = inhibition turn out when CC(=O)OCC(=O)[C@]12OC(C)(C)O[C@@H]1C[C@H]1[C@H]3CC=C4C[C@@H](O)CC[C@]4(C)[C@H]3CC[C@]12C was run?
A: 4.13% [at 11.4 µM] (inactive)

Q: With Cc1ccc(-n2c(=O)[nH]cc(C(=O)N3CCc4ccccc43)c2=O)cc1 as the molecule, how does the AC50 read?
A: inactive

Q: With CCS(=O)(=O)N1CCCC(C(=O)NCCCOC(C)C)C1 (configuration not stated) as the molecule, how does the AC50 read?
A: inactive

Q: Cc1cnc(CNc2ncncc2-c2ccccc2C#N)cn1 was tested. Which AC50 did it give?
A: inactive

Q: With c1ccc(Nc2ncnc3ccc(-c4ccoc4)cc23)cc1 as the molecule, how does the AC50 read?
A: 2 µM (active)

Q: For CC(C)CC(C(=O)NCC1CCCO1)N(C(=O)Cn1nnc(-c2ccc(F)cc2)n1)c1ccccc1F (configuration not stated), which AC50 is on record?
A: 25.1 µM (active)

Q: Which activity, negative = inhibition does the source give for O=C1[C@H]2CCn3c(=O)n(-c4ccccc4)c(=O)n3[C@H]2[C@H](O)[C@H]2O[C@@H]12 here?
A: -1.55% [at 11.4 µM] (inactive)

Q: For O=C(Nc1cccc(-c2nc3ccccc3s2)c1)c1ccc2c(c1)OCO2, which AC50 is on record?
A: 7.08 µM (active)

Q: How did the AC50 turn out when O=C(NCc1n[nH]c(=S)n1-c1cccc(Cl)c1)c1ccc(S(=O)(=O)N2CCCC2)cc1 was run?
A: inactive

Q: How did the AC50 turn out when O=C(O)C1=CCCNC1 was run?
A: inactive

Q: With CN(C)CCC=C1c2ccccc2C=Cc2ccccc21 as the molecule, how does the AC50 read?
A: inactive

Q: COC(=O)[C@@H]1[C@@H]2C[C@H]3c4[nH]c5cc(OC)ccc5c4CCN3C[C@@H]2C[C@H](OC(=O)c2cc(OC)c(OC)c(OC)c2)[C@H]1OC was tested. Which AC50 did it give?
A: inactive

Q: For CC1CN(C(=O)c2cc3c(s2)CCC3)CC(C)O1 (configuration not stated), which AC50 is on record?
A: 14.1 µM (active)

Q: How did the AC50 turn out when COc1ccc2c(OC)c3ccoc3nc2c1OC was run?
A: inactive

Q: With FC(F)(F)c1ccccc1-c1nccc(NCc2ccccc2)n1 as the molecule, how does the AC50 read?
A: 6.31 µM (active)

Q: Which AC50 does the source give for CC1=CC(C)(C)Nc2ccc(CSc3ccccc3)cc21 here?
A: 0.316 µM (active)

Q: For Cc1ccc(C(OC(=O)c2ccco2)C(=O)NC2CCCCC2)cc1 (configuration not stated), which AC50 is on record?
A: 17.8 µM (active)

Q: c1ccc2nc(C3=NCCN3)ccc2c1 was tested. Which AC50 did it give?
A: inactive

Q: How did the AC50 turn out when NC(N)=NC(=O)c1nc(Cl)c(N2CCCCCC2)nc1N was run?
A: 5.01 µM (active)

Q: Which AC50 does the source give for N[C@@H](Cn1ccc(=O)n(Cc2ccccc2C(=O)O)c1=O)C(=O)O here?
A: 0.1 µM (active)

Q: For CNc1ncnc2c1ncn2[C@H]1C[C@H](OP(=O)(O)O)[C@H](COP(=O)(O)O)O1, which AC50 is on record?
A: 1 µM (active)

Q: Which AC50 does the source give for COc1cc(C(=O)NC(=S)Nc2cccc(-c3cc4ccccc4oc3=O)c2)cc(OC)c1OC here?
A: 5.01 µM (active)

Q: c1ccc(-c2nc3ccccc3o2)nc1 was tested. Which AC50 did it give?
A: 14.1 µM (active)

Q: For Cn1cc(-c2nc3cnc(N4CCOCC4)nc3n(CCC#N)c2=O)c2ccccc21, which AC50 is on record?
A: inactive

Q: For CCOC(=O)N/N=C1/C[C@@H](O)[C@@H](O)[C@@H]2[C@@H]3C(=O)N(C(C)(C)C)C(=O)[C@H]3CC[C@H]12, which activity, negative = inhibition is on record?
A: 1.59% [at 11.4 µM] (inactive)

Q: COCCn1c(=S)[nH]c2cc(C(=O)NC(C)C)ccc2c1=O was tested. Which AC50 did it give?
A: 15.8 µM (active)

Q: Which AC50 does the source give for COc1ccc2[nH]cc(CCNc3ncncc3-c3ccccc3CN(C)C)c2c1 here?
A: 10 µM (active)

Q: How did the AC50 turn out when C[C@@]12C[C@H](O)[C@@H]3[C@H](CCC4=CC(=O)CC[C@]43C)[C@H]1CC[C@@H]2c1csc(N)n1 was run?
A: 3.98 µM (active)

Q: CN(C)C(=C(C#N)C#N)N1CCN(c2ccc(Cl)c(Cl)c2)CC1 was tested. Which AC50 did it give?
A: 10 µM (active)

Q: Cc1cccc2c1OCC/C2=N\NC(=O)COc1ccccc1 was tested. Which AC50 did it give?
A: 3.16 µM (active)

Q: With CC1(C)OC(=O)C(=CNc2cccc(O)c2)C(=O)O1 as the molecule, how does the AC50 read?
A: inactive

Q: COCCn1c(=O)cnc2cnc(Oc3ccc(OC)cc3)nc21 was tested. Which AC50 did it give?
A: inactive

Q: Which AC50 does the source give for CCCN[C@@H](C)C(=O)Nc1c(C)csc1C(=O)OC here?
A: inactive

Q: Which AC50 does the source give for O=C(NCc1cccs1)C1CCN(S(=O)(=O)c2cccc3nsnc23)CC1 here?
A: inactive

Q: COC(=O)C/C=C\[C@@H](C)[C@@H](/C=N\OC[C@@H](O)[C@H]1O[C@H]2OC(C)(C)O[C@H]2[C@@H]1O)NS(=O)(=O)c1ccc(C)cc1 was tested. Which activity, negative = inhibition did it give?
A: -25.2% [at 11.4 µM] (inactive)

Q: For COC(=O)[C@@H]1[C@@H]2C[C@H]3c4[nH]c5ccccc5c4CCN3C[C@@H]2CC[C@@H]1OS(=O)(=O)O, which activity, negative = inhibition is on record?
A: -2.78% [at 11.4 µM] (inactive)

Q: Which activity, negative = inhibition does the source give for O=S(=O)(O)c1ccc(N=Nc2ccc3c(S(=O)(=O)O)cccc3c2O)c2ccccc12 here?
A: -37.1% [at 11.4 µM] (inactive)

Q: Which AC50 does the source give for Cc1c(NC(=O)CCCOc2ccccc2)cccc1[N+](=O)[O-] here?
A: 2.51 µM (active)

Q: With CC(C)CN1CCC2(CC1)CCN(S(=O)(=O)c1ccccc1)CC2 as the molecule, how does the AC50 read?
A: inactive

Q: With COc1ccc(C(=O)N/N=C/c2cccc3cccnc23)cc1 as the molecule, how does the AC50 read?
A: 28.2 µM (active)

Q: c1ccc(C[n+]2cccc(-c3cc4ccccc4[nH]3)c2)cc1 was tested. Which activity, negative = inhibition did it give?
A: 22.1% [at 11.4 µM] (inactive)

Q: CN(CCO)c1cc(Sc2nc3ccccc3s2)c2nonc2c1[N+](=O)[O-] was tested. Which AC50 did it give?
A: 11.2 µM (active)

Q: How did the AC50 turn out when Cc1cc2c(cc1C)-c1nnc(-c3ccc4ccccc4n3)n1C(C)(C)C2 was run?
A: inactive

Q: Cc1ccccc1-c1nc(CS(=O)CC(=O)NCCN2CCN(Cc3ccccc3)CC2)c(C)o1 (configuration not stated) was tested. Which AC50 did it give?
A: 17.8 µM (active)

Q: CCOc1ccc(N2C(=O)c3cccnc3C2=O)cc1 was tested. Which AC50 did it give?
A: inactive

Q: With C1COC(NC(C2CC2)C2CC2)=N1 as the molecule, how does the AC50 read?
A: inactive

Q: How did the activity, negative = inhibition turn out when O=C1[C@@H]2[C@@H](C(=O)N1c1ccc(OCc3ccccc3)cc1)[C@@H]1c3ccccc3[C@@H]2[n+]2ccccc21 was run?
A: -10.9% [at 11.4 µM] (inactive)

Q: For CN(Cc1ccco1)c1ncncc1-c1cccnc1, which AC50 is on record?
A: 10 µM (active)
